Experimental data: article PMC11062922 (Nature Chemical Biology, 2023)
Like-named read-outs stand apart in the source and are kept apart here.

How the values were obtained:
Set-up in all cases: species or system human, MV4-11 + K-562 + COLO205 + SK-N-BE2 + OVCAR-8
[1] = tested on: MAPK11; details: read-out: apparent Kd, n = 1
[2] = tested on: MAPK14; details: read-out: apparent Kd, n = 1
[3] = tested on: MAPK8; details: read-out: apparent Kd, n = 1
[4] = tested on: MAPK9; details: read-out: apparent Kd, n = 1
[5] = tested on: MAPKAPK2; details: read-out: apparent Kd, n = 1
[6] = tested on: NLK; details: read-out: apparent Kd, n = 1
[7] = tested on: PIP4K2C; details: read-out: apparent Kd; compound concentrations:100 nM and 1000 nM (sheet 'Samples'); n = 1
[8] = tested on: JAK2; details: read-out: apparent Kd, compound concentrations: 100 nM and 1000 nM (sheet 'Samples'), n = 1
[9] = tested on: MAPK10; details: read-out: apparent Kd, n = 1
[10] = tested on: NUAK1; details: read-out: apparent Kd, n = 1
[11] = tested on: MAP3K1; details: read-out: apparent Kd; compound concentrations: 100 nM and 1000 nM (sheet 'Samples'), CATDS: 0.14122884829610699; n = 1
[12] = tested on: MAP4K5; details: read-out: apparent Kd; compound concentrations: 100 nM and 1000 nM (sheet 'Samples'), CATDS: 0.32149724662749601; n = 1
[13] = tested on: PLK1; details: read-out: apparent Kd; compound concentrations: 100 nM and 1000 nM (sheet 'Samples'), CATDS: 0.55429480894525696; n = 1
[14] = tested on: SLK; details: read-out: apparent Kd; compound concentrations: 100 nM and 1000 nM (sheet 'Samples'), CATDS: 0.14112272983739199; n = 1
[15] = tested on: STK10; details: read-out: apparent Kd; compound concentrations: 100 nM and 1000 nM (sheet 'Samples'), CATDS: 0.168955384509856; n = 1
[16] = tested on: PIK3CA; details: read-out: apparent Kd; compound concentrations: 100 nM and 1000 nM (sheet 'Samples'), CATDS: 0.76689409603513903; n = 1
[17] = tested on: MAP3K12; details: read-out: apparent Kd; compound concentrations:100 nM and 1000 nM (sheet 'Samples'); n = 1
[18] = tested on: NUAK2; details: read-out: apparent Kd; compound concentrations:100 nM and 1000 nM (sheet 'Samples'); n = 1
[19] = tested on: NQO1; details: read-out: apparent Kd; compound concentrations:100 nM and 1000 nM (sheet 'Samples'); n = 1
[20] = compound concentrations:100 nM and 1000 nM (sheet 'Samples')

What does the source list for `Cl.Cn1c(=O)c(Oc2ccc(F)cc2F)cc2cnc(N[C@H]3CC[C@H](O)CC3)nc21` [RO3305413-001]?
potency estimated from few doses [1, 20]: 806 nM; potency estimated from few doses [2, 20]: 5.68 nM; potency estimated from few doses [3, 20]: 75.9 nM; potency estimated from few doses [4, 20]: 26.4 nM; potency estimated from few doses [5, 20]: 4.66 nM; potency estimated from few doses [6, 20]: 199 nM; potency estimated from few doses [7]: 791 nM

Which results are given for `Cc1ccc(NC(=O)c2ccnc(N3CCCCC3)c2)cc1-c1ccc(C(=O)NCC2CC2)cc1` [GW775610X]?
potency estimated from few doses [1, 20]: 309 nM; potency estimated from few doses [2, 20]: 199 nM; potency estimated from few doses [5, 20]: 107 nM

For `O=c1c(Oc2ccc(F)cc2F)cc2cnc(NC3CCOCC3)nc2n1C1CCS(=O)(=O)CC1` [RO5036538-000], which potency estimated from few doses ([8]; CATDS: 0.12292389109729) is on record?
Its potency estimated from few doses is 230 nM.

What about the potency estimated from few doses ([9]; compound concentrations: 100 nM and 1000 nM (sheet 'Samples'), CATDS: 0.124709728908191) of the same compound?
Its potency estimated from few doses is 221 nM.

What about the potency estimated from few doses ([1]; compound concentrations: 100 nM and 1000 nM (sheet 'Samples'), CATDS: 7.2010910388864605E-2) of the same compound?
Its potency estimated from few doses is 1420 nM.

And the potency estimated from few doses ([2]; compound concentrations: 100 nM and 1000 nM (sheet 'Samples'), CATDS: 0.47843238213420702)?
Its potency estimated from few doses is 13.9 nM.

And the potency estimated from few doses ([3]; compound concentrations: 100 nM and 1000 nM (sheet 'Samples'), CATDS: 7.6573616533716707E-2)?
The potency estimated from few doses was 1060 nM.

And the potency estimated from few doses ([4]; compound concentrations: 100 nM and 1000 nM (sheet 'Samples'), CATDS: 9.6122690538123806E-2)?
The potency estimated from few doses was 462 nM.

What about the potency estimated from few doses ([5]; compound concentrations: 100 nM and 1000 nM (sheet 'Samples'), CATDS: 0.314538074262177) of the same compound?
The potency estimated from few doses was 28.2 nM.

And the potency estimated from few doses ([6]; compound concentrations: 100 nM and 1000 nM (sheet 'Samples'), CATDS: 8.6125216910038493E-2)?
Its potency estimated from few doses is 667 nM.

What about the potency estimated from few doses ([10]; compound concentrations: 100 nM and 1000 nM (sheet 'Samples'), CATDS: 9.4194293053738595E-2) of the same compound?
Its potency estimated from few doses is 493 nM.

For `Cl.Cn1c(=O)c(Oc2ccc(F)cc2F)cc2cnc(NCCS(C)(=O)=O)nc21` [RO3309294-001], which potency estimated from few doses ([2]; compound concentrations: 100 nM and 1000 nM (sheet 'Samples'), CATDS: 1) is on record?
The potency estimated from few doses was 344 nM.

What does the source list for `Cc1ccc(NC(=O)c2cccc(N3CCCCC3)c2)cc1-c1ccc(C(=O)NCC2CC2)cc1` [GSK1917008A]?
potency estimated from few doses ([1]; compound concentrations: 100 nM and 1000 nM (sheet 'Samples'), CATDS: 0.21712264720535299): 591 nM; potency estimated from few doses ([2]; compound concentrations: 100 nM and 1000 nM (sheet 'Samples'), CATDS: 0.45448285689505602): 64.8 nM; potency estimated from few doses ([5]; compound concentrations: 100 nM and 1000 nM (sheet 'Samples'), CATDS: 0.455787440841948): 64.5 nM

Which results are given for `COCCNC(=O)c1ccc(-c2cc(C(=O)NC3CC3)cc(F)c2C)cc1` [GW868318X]?
potency estimated from few doses [1, 20]: 108 nM; potency estimated from few doses ([2]; compound concentrations: 100 nM and 1000 nM (sheet 'Samples'), CATDS: 0.55857087808569805): 22.7 nM; potency estimated from few doses [5, 20]: 79.6 nM

For `COc1cc2ncn(-c3cc(OCc4ccccc4Cl)c(C(N)=O)s3)c2cc1OC` [GW852849X], which potency estimated from few doses [11] is on record?
The potency estimated from few doses was 1950 nM.

And the potency estimated from few doses [12]?
Its potency estimated from few doses is 184 nM.

What about the potency estimated from few doses [13] of the same compound?
The potency estimated from few doses was 68.2 nM.

What about the potency estimated from few doses [14] of the same compound?
The potency estimated from few doses was 1960 nM.

What about the potency estimated from few doses [15] of the same compound?
Its potency estimated from few doses is 1000 nM.

With `NC(=O)c1sc(-n2cnc3cc(C(F)(F)F)ccc32)cc1OCc1ccccc1Br` [GW853609X] as the compound, how does the potency estimated from few doses ([8]; CATDS: 0.37091451707305101) read?
Its potency estimated from few doses is 1140 nM.

And the potency estimated from few doses [16]?
The potency estimated from few doses was 204 nM.

What does the source list for `O=C(Nc1n[nH]c2nc(-c3ccccc3)c(Cl)cc12)C1CC1` [SB-734909]?
potency estimated from few doses [17]: 1520 nM; potency estimated from few doses [1, 20]: 1940 nM; potency estimated from few doses [10, 20]: 1980 nM; potency estimated from few doses [18]: 1350 nM

Which potency estimated from few doses [9, 20] does the source give for `Cl.Cn1c(=O)c(Oc2ccccc2F)cc2cnc(NC3CCOCC3)nc21` [RO3304805-001] here?
The potency estimated from few doses was 1050 nM.

And the potency estimated from few doses [2, 20]?
Its potency estimated from few doses is 58.4 nM.

And the potency estimated from few doses [4, 20]?
The potency estimated from few doses was 484 nM.

And the potency estimated from few doses [5, 20]?
Its potency estimated from few doses is 73.7 nM.

And the potency estimated from few doses [19]?
Its potency estimated from few doses is 1480 nM.

With `CN(C)CC#Cc1cccc(C(=O)c2cnn(-c3ccc(F)cc3)c2N)c1.Cl` [RO1154641-001] as the compound, how does the potency estimated from few doses ([1]; compound concentrations: 100 nM and 1000 nM (sheet 'Samples'), CATDS: 0.57557980724534297) read?
Its potency estimated from few doses is 758 nM.

What about the potency estimated from few doses ([2]; compound concentrations: 100 nM and 1000 nM (sheet 'Samples'), CATDS: 0.44196522207196598) of the same compound?
The potency estimated from few doses was 1300 nM.
